From the supplement of paper PMC10849652
About 8,800 targets were measured; listed, in parts, are those with a hit and a random draw of the rest. About 0.5% of all pairs of compound and target were hits.

What was measured:
Assay in all cases: log2 fold change, soluble protein after heating vs DMSO (PISA); higher = thermal stabilisation; K562 lysate, 10 uM; active = over 0.2 and 3.5 SD of the protein, either way, in both replicates (recomputed)
lapatinib = compound: CS(=O)(=O)CCNCc1ccc(-c2ccc3ncnc(Nc4ccc(OCc5cccc(F)c5)c(Cl)c4)c3c2)o1 [lapatinib]
Summary of the method: (§1)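 A 30 min treatment with 10 μM compound was applied to crude K562 extract at 1 mg/mL protein in PBS pH 7.4 with 1 mM MgCl2. Heating for 3 min spanned 48°C-58°C, after which aliquots were pooled, adjusted to 0.5% NP-40 at 4°C and spun at 21,000xg for 90 min. TMTpro 16plex LC-MS/MS of the supernatant, with channel sums equalised, gave values recorded as log-two fold change in thermal stability against solvent controls, from duplicates.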

pictilisib = compound: CS(=O)(=O)N1CCN(Cc2cc3nc(-c4cccc5[nH]ncc45)nc(N4CCOCC4)c3s2)CC1 [pictilisib]
Summary of the method: as §1

crizotinib = compound: C[C@@H](Oc1cc(-c2cnn(C3CCNCC3)c2)cnc1N)c1c(Cl)ccc(F)c1Cl [crizotinib]
Summary of the method: as §1

[1] = compound: C[C@H](C1=CC=C(C=C1)C(=O)NC2=C3C=CNC3=NC=C2)N
Summary of the method: as §1

duvelisib = compound: C[C@H](Nc1ncnc2nc[nH]c12)c1cc2cccc(Cl)c2c(=O)n1-c1ccccc1 [duvelisib]
Summary of the method: as §1

gandotinib = compound: Cc1cc(Nc2cc(CN3CCOCC3)c3nc(C)c(Cc4ccc(Cl)cc4F)n3n2)n[nH]1 [gandotinib]
Summary of the method: as §1

tozasertib = compound: Cc1cc(Nc2cc(N3CCN(C)CC3)nc(Sc3ccc(NC(=O)C4CC4)cc3)n2)n[nH]1 [tozasertib]
Summary of the method: as §1

doramapimod = compound: Cc1ccc(-n2nc(C(C)(C)C)cc2NC(=O)Nc2ccc(OCCN3CCOCC3)c3ccccc23)cc1 [doramapimod]
Summary of the method: as §1

bafetinib = compound: Cc1ccc(NC(=O)c2ccc(CN3CC[C@H](N(C)C)C3)c(C(F)(F)F)c2)cc1Nc1nccc(-c2cncnc2)n1 [bafetinib]
Summary of the method: as §1

[2] = compound: Cc1cccc(CC(=O)N2CCc3c2ccc(-c2cn(C)c4ncnc(N)c24)c3F)n1
Summary of the method: as §1

Measured: log2 fold change

BRD2 isoform 2 (UniProt P25440)
inactive: lapatinib 0.014 | pictilisib 0.012 | crizotinib 0.024 | [1] 0.128 | duvelisib -0.007 | gandotinib -0.133 | tozasertib 0 | doramapimod -0.084 | bafetinib -0.131 | [2] -0.186

C2CD5 isoform 3 (UniProt Q86YS7)
inactive: lapatinib -0.031 | pictilisib -0.029 | crizotinib -0.028 | duvelisib -0.009 | gandotinib 0.125 | tozasertib -0.038 | doramapimod 0.035 | bafetinib -0.056
active: [1] -0.26 | [2] 0.28

CDK5RAP3 isoform 4 (UniProt Q96JB5)
inactive: lapatinib -0.013 | pictilisib -0.028 | crizotinib -0.054 | duvelisib -0.002 | gandotinib 0.173 | tozasertib 0.019 | doramapimod 0.017 | bafetinib -0.02 | [2] 0.211
active: [1] -0.231

CCNB2 (UniProt O95067)
UniProt O95067, sequence (O95067 whole entry, looked up): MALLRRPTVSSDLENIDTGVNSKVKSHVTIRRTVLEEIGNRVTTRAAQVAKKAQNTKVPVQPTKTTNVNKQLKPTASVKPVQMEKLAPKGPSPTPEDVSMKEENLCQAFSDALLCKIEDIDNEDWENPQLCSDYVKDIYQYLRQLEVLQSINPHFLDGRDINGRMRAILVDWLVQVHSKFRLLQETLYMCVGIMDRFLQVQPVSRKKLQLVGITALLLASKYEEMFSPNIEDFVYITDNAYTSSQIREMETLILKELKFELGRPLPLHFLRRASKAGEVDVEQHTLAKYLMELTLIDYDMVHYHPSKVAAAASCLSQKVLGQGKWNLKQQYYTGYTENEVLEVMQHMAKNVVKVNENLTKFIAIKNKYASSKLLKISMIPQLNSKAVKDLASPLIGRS
inactive: lapatinib -0.048 | pictilisib -0.091 | crizotinib -0.018 | [1] -0.016 | duvelisib 0.032 | gandotinib -0.108 | tozasertib 0.023 | doramapimod 0.009 | bafetinib -0.035 | [2] 0.068

BLOC1S6 (UniProt Q9UL45)
inactive: lapatinib -0.018 | pictilisib -0.037 | crizotinib 0.062 | [1] 0.048 | duvelisib 0.021 | gandotinib 0.031 | tozasertib -0.11 | doramapimod -0.011 | bafetinib 0.033 | [2] -0.066

CAMLG (UniProt P49069)
inactive: lapatinib 0.009 | pictilisib -0.039 | crizotinib 0.014 | [1] 0.179 | duvelisib -0.001 | gandotinib -0.058 | tozasertib -0.037 | doramapimod -0.005 | bafetinib 0 | [2] -0.12

CHD5 (UniProt Q8TDI0)
inactive: lapatinib 0.028 | pictilisib 0.007 | crizotinib -0.03 | [1] 0 | duvelisib -0.056 | gandotinib 0.001 | tozasertib -0.074 | doramapimod 0.034 | bafetinib -0.042 | [2] -0.002

CDK1 (UniProt P06493)
inactive: lapatinib -0.012 | pictilisib -0.021 | crizotinib -0.041 | [1] -0.018 | duvelisib 0.031 | gandotinib -0.224 | tozasertib 0.001 | doramapimod 0.019 | bafetinib -0.016 | [2] -0.022

CDC123 (UniProt O75794)
UniProt O75794, sequence (O75794 whole entry, looked up): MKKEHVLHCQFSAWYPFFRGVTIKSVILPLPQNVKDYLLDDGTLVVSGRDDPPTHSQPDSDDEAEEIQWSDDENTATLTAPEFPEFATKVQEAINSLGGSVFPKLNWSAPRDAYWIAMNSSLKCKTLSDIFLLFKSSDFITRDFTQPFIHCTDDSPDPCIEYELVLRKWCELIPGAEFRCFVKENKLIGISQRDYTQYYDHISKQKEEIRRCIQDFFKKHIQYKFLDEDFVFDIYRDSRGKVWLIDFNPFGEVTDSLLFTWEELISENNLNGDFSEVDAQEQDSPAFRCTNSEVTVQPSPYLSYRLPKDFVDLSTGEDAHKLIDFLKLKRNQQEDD
active: gandotinib 0.335
inactive: lapatinib 0.016 | pictilisib -0.011 | crizotinib -0.012 | [1] 0.032 | duvelisib 0.02 | tozasertib -0.022 | doramapimod -0.032 | bafetinib -0.049 | [2] -0.048

BCKDHB (UniProt P21953)
inactive: lapatinib 0.005 | pictilisib -0.043 | crizotinib -0.055 | [1] 0.083 | duvelisib 0.026 | gandotinib 0.015 | tozasertib 0.09 | doramapimod 0.064 | bafetinib -0.052 | [2] -0.017

ATR (UniProt Q13535)
active: pictilisib 0.408
inactive: lapatinib -0.036 | crizotinib -0.1 | [1] -0.158 | duvelisib 0.032 | gandotinib 0.117 | tozasertib 0.044 | doramapimod 0.068 | bafetinib -0.033 | [2] 0.161

CASC4 (UniProt Q6P4E1)
UniProt Q6P4E1, sequence (Q6P4E1 whole entry, looked up): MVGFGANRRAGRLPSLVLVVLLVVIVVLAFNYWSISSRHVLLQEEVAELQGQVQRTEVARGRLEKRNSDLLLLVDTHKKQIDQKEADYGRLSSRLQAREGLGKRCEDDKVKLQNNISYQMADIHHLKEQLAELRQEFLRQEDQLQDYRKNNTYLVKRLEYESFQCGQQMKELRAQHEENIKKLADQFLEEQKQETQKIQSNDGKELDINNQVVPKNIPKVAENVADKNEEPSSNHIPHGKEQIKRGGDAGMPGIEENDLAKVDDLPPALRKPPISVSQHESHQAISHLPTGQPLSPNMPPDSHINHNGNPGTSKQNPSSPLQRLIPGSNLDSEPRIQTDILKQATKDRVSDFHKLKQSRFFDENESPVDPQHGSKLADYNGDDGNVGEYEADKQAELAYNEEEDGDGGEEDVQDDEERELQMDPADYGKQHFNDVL
inactive: lapatinib -0.038 | pictilisib 0.069 | crizotinib 0.019 | [1] -0.088 | duvelisib 0.051 | gandotinib 0.016 | tozasertib 0.067 | doramapimod 0.057 | bafetinib -0.045 | [2] 0.02

CBFA2T3 (UniProt O75081)
inactive: lapatinib 0.041 | pictilisib -0.038 | crizotinib 0.013 | [1] 0.017 | duvelisib 0.006 | gandotinib -0.001 | tozasertib -0.014 | doramapimod 0.007 | bafetinib -0.007 | [2] 0.05

C15orf41 (UniProt Q9Y2V0)
inactive: lapatinib -0.078 | pictilisib 0.007 | crizotinib -0.033 | [1] 0.03 | duvelisib 0.059 | gandotinib 0.002 | tozasertib 0.102 | doramapimod -0.035 | bafetinib 0.009 | [2] -0.017

BSDC1 (UniProt Q9NW68)
active: gandotinib 0.312
inactive: lapatinib 0.088 | pictilisib -0.055 | crizotinib 0.012 | [1] -0.052 | duvelisib 0.016 | tozasertib -0.005 | doramapimod 0.098 | bafetinib -0.012 | [2] 0.019

C9orf72 (UniProt Q96LT7)
UniProt Q96LT7, sequence (Q96LT7 whole entry, looked up): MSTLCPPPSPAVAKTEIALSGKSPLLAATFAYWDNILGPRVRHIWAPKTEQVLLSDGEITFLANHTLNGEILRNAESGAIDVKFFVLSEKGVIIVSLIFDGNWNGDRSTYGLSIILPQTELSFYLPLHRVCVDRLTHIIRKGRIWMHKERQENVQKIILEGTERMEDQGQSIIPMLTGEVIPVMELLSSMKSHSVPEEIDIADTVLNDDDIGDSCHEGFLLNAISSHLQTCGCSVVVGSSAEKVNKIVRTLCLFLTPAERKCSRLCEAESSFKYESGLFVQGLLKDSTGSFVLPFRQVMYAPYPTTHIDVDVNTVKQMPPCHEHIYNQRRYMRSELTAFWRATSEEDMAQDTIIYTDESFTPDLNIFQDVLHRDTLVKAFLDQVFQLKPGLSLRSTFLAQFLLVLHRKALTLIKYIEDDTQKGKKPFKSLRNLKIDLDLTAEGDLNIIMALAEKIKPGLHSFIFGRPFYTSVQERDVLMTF
inactive: lapatinib 0.061 | pictilisib -0.112 | crizotinib 0.082 | [1] -0.075 | duvelisib -0.072 | gandotinib 0.035 | tozasertib -0.196 | doramapimod 0.03 | bafetinib -0.043 | [2] -0.009

C8orf37 (UniProt Q96NL8)
UniProt Q96NL8, sequence (Q96NL8 whole entry, looked up): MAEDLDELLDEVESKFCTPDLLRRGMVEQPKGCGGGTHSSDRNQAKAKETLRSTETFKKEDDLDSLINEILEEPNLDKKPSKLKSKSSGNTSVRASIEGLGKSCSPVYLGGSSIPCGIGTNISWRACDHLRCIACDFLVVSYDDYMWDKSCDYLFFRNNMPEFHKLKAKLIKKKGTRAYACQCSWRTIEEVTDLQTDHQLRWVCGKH
active: [1] -0.559
inactive: lapatinib -0.095 | pictilisib 0.006 | crizotinib 0.043 | duvelisib 0.046 | gandotinib -0.06 | tozasertib 0.006 | doramapimod 0.043 | bafetinib 0.09 | [2] 0.238

CARD11 (UniProt Q9BXL7)
active: pictilisib -0.287
inactive: lapatinib 0.001 | crizotinib -0.018 | [1] -0.025 | duvelisib 0.029 | gandotinib -0.035 | tozasertib -0.021 | doramapimod 0.028 | bafetinib -0.059 | [2] 0.038

CAMKK1 isoform 2 (UniProt Q8N5S9)
inactive: lapatinib 0.061 | pictilisib -0.074 | crizotinib -0.023 | [1] 0.032 | duvelisib -0.069 | tozasertib -0.067 | doramapimod 0.016 | bafetinib -0.021 | [2] -0.033
active: gandotinib 0.424

C12orf45 (UniProt Q8N5I9)
UniProt Q8N5I9, sequence (Q8N5I9 whole entry, looked up): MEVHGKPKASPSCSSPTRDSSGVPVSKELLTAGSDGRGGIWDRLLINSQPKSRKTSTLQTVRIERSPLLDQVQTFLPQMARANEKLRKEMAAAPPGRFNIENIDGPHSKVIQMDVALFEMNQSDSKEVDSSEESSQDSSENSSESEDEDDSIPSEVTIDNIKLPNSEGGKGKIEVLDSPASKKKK
inactive: lapatinib -0.027 | pictilisib -0.031 | crizotinib 0.042 | duvelisib -0.014 | gandotinib 0.148 | tozasertib -0.044 | doramapimod -0.023 | bafetinib 0.001 | [2] 0.072
active: [1] -0.269

CDK13 (UniProt Q14004)
inactive: lapatinib -0.077 | pictilisib 0.108 | crizotinib 0.08 | [1] 0.025 | duvelisib -0.006 | gandotinib -0.1 | tozasertib 0.027 | doramapimod 0.002 | bafetinib 0.101 | [2] -0.046

CDAN1 (UniProt Q8IWY9)
inactive: lapatinib 0.009 | pictilisib -0.05 | crizotinib -0.038 | [1] 0 | duvelisib 0.026 | gandotinib -0.073 | tozasertib 0.068 | doramapimod -0.021 | bafetinib -0.056 | [2] 0.051

CHAF1A (UniProt Q13111)
inactive: lapatinib 0.014 | pictilisib 0.063 | crizotinib 0.012 | [1] -0.054 | duvelisib -0.035 | gandotinib 0.009 | tozasertib -0.023 | doramapimod 0.026 | bafetinib -0.075 | [2] -0.005

CELF1 isoform 4 (UniProt Q92879)
inactive: lapatinib 0.011 | pictilisib 0.023 | crizotinib 0.032 | [1] 0.021 | duvelisib -0.036 | gandotinib -0.028 | tozasertib 0.019 | bafetinib -0.09 | [2] -0.018
active: doramapimod -0.605

CDKN1C (UniProt P49918)
inactive: lapatinib 0.027 | pictilisib -0.033 | crizotinib 0.105 | [1] -0.025 | duvelisib -0.035 | gandotinib -0.046 | tozasertib -0.095 | doramapimod -0.045 | bafetinib 0.049 | [2] 0.071

ATP9B (UniProt O43861)
UniProt O43861, sequence (O43861 whole entry, looked up): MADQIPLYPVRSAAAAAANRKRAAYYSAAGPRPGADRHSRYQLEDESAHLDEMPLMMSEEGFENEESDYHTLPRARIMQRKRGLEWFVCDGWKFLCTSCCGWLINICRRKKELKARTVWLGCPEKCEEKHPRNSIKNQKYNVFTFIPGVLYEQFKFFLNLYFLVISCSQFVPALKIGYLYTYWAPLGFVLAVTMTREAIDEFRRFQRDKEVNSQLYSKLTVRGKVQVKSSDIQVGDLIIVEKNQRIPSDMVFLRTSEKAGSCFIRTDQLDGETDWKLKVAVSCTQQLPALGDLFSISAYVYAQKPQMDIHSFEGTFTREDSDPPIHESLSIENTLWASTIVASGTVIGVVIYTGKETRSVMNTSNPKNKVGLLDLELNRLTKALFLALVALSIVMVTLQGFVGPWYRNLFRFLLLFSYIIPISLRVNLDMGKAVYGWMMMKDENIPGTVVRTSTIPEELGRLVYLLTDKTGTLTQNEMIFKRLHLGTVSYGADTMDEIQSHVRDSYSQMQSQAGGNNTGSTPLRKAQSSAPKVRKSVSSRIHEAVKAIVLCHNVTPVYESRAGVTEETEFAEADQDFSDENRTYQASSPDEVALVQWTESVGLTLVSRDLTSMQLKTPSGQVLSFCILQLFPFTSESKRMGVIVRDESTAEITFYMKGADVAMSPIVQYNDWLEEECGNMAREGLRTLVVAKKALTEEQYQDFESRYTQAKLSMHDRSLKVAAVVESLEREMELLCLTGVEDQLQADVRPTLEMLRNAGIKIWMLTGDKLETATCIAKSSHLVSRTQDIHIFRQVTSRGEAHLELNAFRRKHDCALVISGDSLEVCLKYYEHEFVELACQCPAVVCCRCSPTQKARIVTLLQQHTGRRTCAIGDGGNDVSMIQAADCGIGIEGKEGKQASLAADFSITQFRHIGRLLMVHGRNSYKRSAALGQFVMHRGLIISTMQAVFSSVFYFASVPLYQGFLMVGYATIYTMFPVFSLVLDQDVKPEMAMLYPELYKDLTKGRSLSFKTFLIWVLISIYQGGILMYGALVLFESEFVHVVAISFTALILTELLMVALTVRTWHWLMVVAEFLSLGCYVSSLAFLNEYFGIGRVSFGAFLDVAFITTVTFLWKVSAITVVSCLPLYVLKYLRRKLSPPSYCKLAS
active: bafetinib 0.446
inactive: lapatinib -0.063 | pictilisib -0.269 | crizotinib 0.032 | [1] -0.181 | duvelisib -0.005 | gandotinib -0.037 | tozasertib 0.017 | doramapimod 0.136 | [2] 0.242

ATG4B (UniProt Q9Y4P1)
inactive: lapatinib 0.012 | pictilisib -0.042 | crizotinib -0.087 | [1] 0.114 | duvelisib 0.01 | gandotinib -0.128 | tozasertib -0.013 | doramapimod 0.004 | bafetinib -0.008 | [2] -0.059

CAPN15 (UniProt O75808)
UniProt O75808, sequence (O75808 whole entry, looked up): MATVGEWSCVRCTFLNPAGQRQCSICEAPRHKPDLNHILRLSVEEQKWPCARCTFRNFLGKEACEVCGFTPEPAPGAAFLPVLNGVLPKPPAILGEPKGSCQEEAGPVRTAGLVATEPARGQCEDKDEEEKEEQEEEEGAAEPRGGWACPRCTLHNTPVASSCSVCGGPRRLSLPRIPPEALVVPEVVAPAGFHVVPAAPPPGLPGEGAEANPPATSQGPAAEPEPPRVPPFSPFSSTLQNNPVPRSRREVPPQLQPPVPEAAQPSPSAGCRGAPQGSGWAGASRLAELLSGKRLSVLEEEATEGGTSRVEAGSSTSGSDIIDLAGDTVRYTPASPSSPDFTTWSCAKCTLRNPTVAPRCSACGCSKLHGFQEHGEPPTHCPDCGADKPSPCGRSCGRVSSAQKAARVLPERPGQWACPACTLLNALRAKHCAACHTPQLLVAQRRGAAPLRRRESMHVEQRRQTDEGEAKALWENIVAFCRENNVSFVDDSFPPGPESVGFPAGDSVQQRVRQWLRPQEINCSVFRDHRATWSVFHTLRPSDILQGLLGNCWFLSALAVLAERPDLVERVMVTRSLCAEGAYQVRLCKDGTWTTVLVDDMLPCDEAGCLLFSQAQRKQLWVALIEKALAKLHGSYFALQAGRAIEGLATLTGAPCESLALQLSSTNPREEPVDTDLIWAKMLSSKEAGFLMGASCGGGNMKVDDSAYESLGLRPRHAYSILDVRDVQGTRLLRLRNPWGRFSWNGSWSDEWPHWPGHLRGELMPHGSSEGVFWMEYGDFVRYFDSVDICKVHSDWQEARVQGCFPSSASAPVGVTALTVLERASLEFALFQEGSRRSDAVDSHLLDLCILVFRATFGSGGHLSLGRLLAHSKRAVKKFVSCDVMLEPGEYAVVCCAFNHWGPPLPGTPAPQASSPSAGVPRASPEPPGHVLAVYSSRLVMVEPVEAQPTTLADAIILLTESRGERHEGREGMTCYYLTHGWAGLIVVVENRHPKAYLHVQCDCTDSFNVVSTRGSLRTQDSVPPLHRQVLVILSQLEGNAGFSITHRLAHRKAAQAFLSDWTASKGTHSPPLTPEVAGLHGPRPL
inactive: lapatinib 0.063 | pictilisib -0.046 | crizotinib -0.047 | [1] 0.004 | duvelisib -0.022 | gandotinib -0.033 | tozasertib 0.042 | doramapimod 0.106 | bafetinib -0.003 | [2] -0.01

CDC7 (UniProt O00311)
UniProt O00311, sequence (O00311 whole entry, looked up): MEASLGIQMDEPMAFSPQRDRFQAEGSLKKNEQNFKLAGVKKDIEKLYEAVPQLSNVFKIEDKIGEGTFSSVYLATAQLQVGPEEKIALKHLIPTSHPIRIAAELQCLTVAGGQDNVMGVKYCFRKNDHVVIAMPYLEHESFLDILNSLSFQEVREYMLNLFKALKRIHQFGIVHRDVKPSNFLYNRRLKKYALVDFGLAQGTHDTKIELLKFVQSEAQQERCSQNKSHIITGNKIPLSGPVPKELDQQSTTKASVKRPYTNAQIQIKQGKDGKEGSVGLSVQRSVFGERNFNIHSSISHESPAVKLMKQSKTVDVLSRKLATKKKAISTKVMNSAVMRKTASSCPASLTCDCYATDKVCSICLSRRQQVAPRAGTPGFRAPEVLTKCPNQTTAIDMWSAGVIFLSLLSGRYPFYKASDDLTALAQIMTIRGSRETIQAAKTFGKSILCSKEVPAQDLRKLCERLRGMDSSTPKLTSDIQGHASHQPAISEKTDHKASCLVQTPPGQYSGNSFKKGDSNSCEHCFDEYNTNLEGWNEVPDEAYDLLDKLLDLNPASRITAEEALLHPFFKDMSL
active: [1] -0.335
inactive: lapatinib 0.112 | pictilisib -0.067 | crizotinib -0.024 | duvelisib -0.007 | gandotinib 0.047 | tozasertib -0.01 | doramapimod 0.06 | bafetinib 0.009 | [2] 0.087
